PubChem BioAssay (EPA / NIEHS)
Active and inactive are the calls of the source. Rule for the calls: active = hit-call score of the fitted dose curve at least 0.9, where 1 is the maximum; inactive = score below 0.9.

Assay: ATG_FoxO_CIS: Attagene CIS-FACTORIAL HepG2 Assay for human Forkhead box O (FoxO) (AID 2282943)
Settings: HepG2 Attagene cis-reporter, FoxO element, mRNA; actives raise or lower the signal
Method: ATG_CIS is a cell-based, multiplexed-readout assay that uses HepG2, a human liver cell line, with measurements taken at 24 hours after chemical dosing in a 24-well plate.ATG_FoxO_CIS is one of 52 assay component(s) measured or calculated from the ATG_CIS assay. It is designed to make measurements of mRNA induction, a form of inducible reporter, as detected with fluorescence intensity signals by Reverse transcription polymerase chain reaction (RT-PCR) and Capillary electrophoresis technology.Data from the assay component ATG_FoxO_CIS was analyzed into 1 assay endpoint. This assay endpoint, ATG_FoxO_CIS, was analyzed with bidirectional fitting relative to DMSO as the negative control and baseline of activity. Using a type of inducible reporter, measures of mRNA for gain or loss-of-signal activity can be used to understand the reporter gene at the transcription factor-level as they relate to the gene FOXO1 and FOXO3. Furthermore, this assay endpoint can be referred to as a primary readout, because this assay has produced multiple assay endpoints where this one serves a reporter gene function. To generalize the intended target to other relatable targets, this assay endpoint is annotated to the dna binding intended target family, where the subfamily is forkhead box protein.
Human liver HepG2 cells are transiently transfected with multiple reporter transcription units (MRTUs) in 6-well plates using FuGene 6 reagent (Roche; 3 ml FuGene/1 mg DNA). The MRTU constructs are regulated by a cis-regulating element (promoter). […] A major difference between the CIS and TRANS system is that in CIS activities of endogenous TFs are measured, whereas the TRANS assay evaluates changes in activities of exogenous, chimeric NR-Gal4 proteins. […] At the end of 24 hour incubation, total RNA was isolated using TriZol reagent (Invitrogen). The isolated RNA is then reverse-transcribed using oligo(dT) primer and Mo-MLV reverse transcriptase (Invitrogen) with DNAse I (Ambion) treatment for 30 min. The one-tenth of the produced cDNA was amplified by PCR using Taq DNA polymerase (Invitrogen) and two reporter sequence-specific primers. The PCR products were fluorescently labeled by primer extension with 6-arboxyfluorescein (6-FAM) 5'-labeled reporter sequence-specific primer (2 min at 95 C, 20 s at 68 C and 10 min at 72 C) and these products were digested with 5U of HpaI (New England Biolabs) for 2h at 37 C. The fragments were purified using Qiaquick PCR columns (Qiagen), analyzed on an ABI 3130xL genetic analyzer (Applied Biosystems) with peak positions identified by using a set of X-rhodamine (ROX)-labeled MapMarker1000 molecular weight standards (BioVentures). The raw capillary electrophoresis data was processed using Attagraph software (Attagene).

| SMILES | outcome | AC50 |
| --- | --- | --- |
| O=C(Oc1ccc(Br)cc1)N1CCN2CCC1CC2 | inactive | – |
| Nc1ccc(Cc2ccc(N)cc2)cc1 | inactive | – |
| COC(=O)c1ccccc1N | inactive | – |
| CCCCOC(=O)c1ccccc1C(=O)OCc1ccccc1 | inactive | – |
| CC(C)(C)OOC(C)(C)CCC(C)(C)OOC(C)(C)C | inactive | – |
| OCCCl | inactive | – |
| Cn1cc(-c2ccccc2)c(=O)c(-c2cccc(C(F)(F)F)c2)c1 | inactive | – |
| O=[N+]([O-])c1ccc(Oc2ccc(Cl)cc2Cl)cc1 | inactive | – |
| C=CCc1ccc2c(c1)OCO2 | inactive | – |
| CCC12COCN1COC2 | inactive | – |
| CC(C)COC(=O)c1ccccc1C(=O)OCC(C)C | inactive | – |
| CC(C)(OOC(C)(C)c1ccccc1)c1ccccc1 | inactive | – |
| CC(C)(C)C(O)(CCc1ccc(Cl)cc1)Cn1cncn1 (stereo not given) | inactive | – |
| CC(C)(O)c1cnn2c(-c3ccc(F)c(-c4c(F)cccc4C#N)c3)cnc2n1 | inactive | – |
| CC(C)(C)OOC(=O)c1ccccc1 | – | 156 µM (active) |
| [Cl-].[Cl-].[Hg+2] | inactive | – |
| CCC[CH2][Sn]([Cl])([CH2]CCC)[CH2]CCC | inactive | – |
| O=P(OCCCl)(OCCCl)OCCCl | inactive | – |
| CCOC(=O)[C@]1(c2ccccc2)Oc2ccccc2[C@@H]1N | – | 49.5 µM (active) |
| Nc1cc(Cl)cc(C(=O)O)c1Cl | inactive | – |

| SMILES | outcome | AC50 |
| --- | --- | --- |
| CN(C)C(=O)Nc1ccc(Cl)cc1 | inactive | – |
| O=C1CCCO1 | inactive | – |
| N#CC(Br)(Br)C(N)=O | inactive | – |
| Nc1ccc(N=Nc2ccccc2)cc1 | inactive | – |
| CN(C)c1ccc(C(=O)c2ccc(N(C)C)cc2)cc1 | inactive | – |
| Cc1ccc(N=C=O)cc1N=C=O | inactive | – |
| Oc1ccccc1Cl | inactive | – |
| COP(=S)(OC)SCN1C(=O)c2ccccc2C1=O | inactive | – |
| COC(=O)Nc1nc2ccccc2[nH]1 | inactive | – |
| Nc1ccc([N+](=O)[O-])cc1 | inactive | – |
| [O-][Cl+]O | inactive | – |
| c1ccc(N=Nc2ccccc2)cc1 | inactive | – |
| CO[C@@H]1[C@H](OC(=O)NC(=O)CCl)CC[C@]2(CO2)[C@H]1[C@@]1(C)O[C@@H]1CC=C(C)C | inactive | – |
| c1ccc2c(c1)-c1cccc3cccc-2c13 | inactive | – |
| O=C(O)C1C2CCC(O2)C1C(=O)O (stereo not given) | inactive | – |
| O=Cc1ccco1 | inactive | – |
| Cc1ccc(N)c(N)c1 | inactive | – |
| Clc1ccc(C(c2ccc(Cl)cc2)C(Cl)Cl)cc1 | inactive | – |
| ClC1=C(Cl)C2(Cl)C3C(Cl)C=CC3C1(Cl)C2(Cl)Cl (stereo not given) | inactive | – |
| OCCOCCO | inactive | – |
